The list is not random: actives were taken first. Their share in the collection is about 14%.
Pf growth 96h: P. falciparum growth inhibition at 96 hours | P. falciparum luciferase reporter growth, 96 h | Potency, µM (top dose mostly 28.7 µM), for the others: top-dose activity change, negative = inhibition, usual class: inhibitors | 6.9% of 320,000 active | AID 504834; further: potency means the concentration at half of the fitted maximal effect
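Two parasite generations (96 h, 37 C, 5% CO2) of compound exposure in infected erythrocytes (0.05% parasitemia, 2% hematocrit). Luciferase-reporter P. falciparum; decreased luminescence indicates inhibited growth, aimed at apicoplast-acting delayed death.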
Pf growth 48h: inhibits P. falciparum growth in the first generation, 48 h; P. falciparum luciferase growth in erythrocytes, 48 h; Potency, µM (highest dose often 28.7 µM), for the others: top-dose activity change, negative = inhibition, usual class: inhibitors; 5.9% of 310,000 active; AID 504832; further: potency means the concentration at half of the fitted maximal effect
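Compounds are pin-transferred into medium, infected erythrocytes (2% hematocrit, 0.1% parasitemia final) are added, and plates sit one parasite generation at 37 C in 5% CO2. Detection reagent is then added and luminescence measured.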
Sm TGR inh: blocks Schistosoma mansoni thioredoxin glutathione reductase; 3% of 360,000 active; Q962Y6; AID 485364; Potency, µM (top dose mostly 114 µM), for the others: at the highest dose activity change, negative = inhibition, most hits filed as inhibitors; purified TGR, DTNB reduction, TNB absorbance 405 nm; further: potency means the concentration at half of the fitted maximal effect; nearly all actives have a fitted effect of over 60% in size
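TGR 20 nM + NADPH 100 uM (dispensed conc.), cpd preinc 15 min RT; start with NADPH (500 uM addition) then DTNB (15 mM addition). Kinetic TNB absorbance, 405 nm filter. Four-parameter Hill fit across titration.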
HCMV inh: human cytomegalovirus inhibition; HFF cells, HCMV-luciferase reporter, 72 h; hits give low values; activity change, negative = inhibition, % at 57.5 µM; 4.5% of 410,000 active; AID 1259415; in the data active means activity change below about -60%; inconclusive means no clear call, values can overlap the other calls; inactive means above about -39%
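Human foreskin fibroblasts infected with luciferase-reporter HCMV at MOI 1 PFU/cell, compounds at two doses. Luciferase measured 72 h post infection; normalized to buffer-only basal and Salinomycin (10uM) controls.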
Giardia FBPA inh: inhibitors of Giardia lamblia fructose-1,6-bisphosphate aldolase; A8B2U2; purified Giardia FBPA; Potency, µM (series often up to 59.6 µM), inactives show at the highest dose activity, negative = inhibition, actives largely listed as inhibitors; 0.71% of 290,000 active; AID 2451; further: potency means the concentration at half of the fitted maximal effect; nearly all actives have a fitted effect of over 55% in size
Target sequence (A8B2U2 whole entry, looked up): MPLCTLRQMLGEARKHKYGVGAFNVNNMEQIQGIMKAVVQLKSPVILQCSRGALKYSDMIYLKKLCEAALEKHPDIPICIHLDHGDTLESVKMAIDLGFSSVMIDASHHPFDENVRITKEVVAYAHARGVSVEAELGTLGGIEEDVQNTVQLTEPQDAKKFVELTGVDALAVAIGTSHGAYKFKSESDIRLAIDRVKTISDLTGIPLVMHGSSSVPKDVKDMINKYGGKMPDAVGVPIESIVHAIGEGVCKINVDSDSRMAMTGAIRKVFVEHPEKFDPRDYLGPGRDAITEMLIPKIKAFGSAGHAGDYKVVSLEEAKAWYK
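Giardia FBPA (40 nM reagent) was preincubated 10 min at RT with compound (up to 57.5 uM final), then substrate plus GAPDH/TPI/NAD/arsenate coupling system with diaphorase/resazurin was added; resorufin fluorescence (525/598 nm) was read after 20 min.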
An asterisk follows results filed as active; ? = inconclusive; . = no result shown; ! = repeats disagree; [ ] = remark or other dose. Unless noted, the call rests on the fitted dose curve; in most records, active means well fitted curve in the direction sought with a large enough effect; inconclusive means small, poorly fitted or top-dose-only effect, or another doubt; inactive means no such curve, though single readings can be large; an effect the other way counts as inactive or inconclusive. On the % scale 0 is the no-effect control and ±100 the full control effect.

SMILES	Pf growth 96h	Pf growth 48h	Sm TGR inh	HCMV inh	Giardia FBPA inh
O=Cc1cc([N+](=O)[O-])ccc1N1CCN(Cc2ccc3c(c2)OCO3)CC1	-5.4%	3.0%	-9.4%	-102.0*	6.4%
OCCC1CN(Cc2ccc(Oc3ncccn3)cc2)CCN1C1CCCCC1 (centres undefined)	18.1%	10.4%	-10.9%	-25.0	0.1%
Cc1cc(C)c2c(n1)nn1c(N3CCN(c4ccccn4)CC3)cc(C)nc21	3.29µM*	6.2%	2.2%	.	0.4%
Cc1ccc(C)c(Nc2nc3c(S(=O)(=O)c4ccc(C(C)C)cc4)nnn3c3ccsc23)c1	.	.	-19.0%	-71.0*	.
CC[C@@H](C)[C@H]1O[C@]2(CC[C@@H]1C)C[C@@H]1C[C@H](C/C=C(/C)[C@H](O[C@@H]3C[C@H](OC)[C@H](O[C@@H]4C[C@H](OC)[C@@H](O)[C@H](C)O4)[C@H](C)O3)[C@@H](C)/C=C\C=C3CO[C@@H]4[C@H](O)C(C)=C[C@@H](C(=O)O1)[C@]34O)O2 (tested in a mixture with another compound)	.	.	.	.	-7.3%
CCOc1ccc(OCCNC(=O)c2cc(C3CC3)nc3c2cnn3C(C)C)cc1	?	10.4µM*	-7.2%	-23.5	.
O=C(CSc1nnc(C2CC2)n1Cc1ccco1)NCC(F)(F)F	-8.6%	60.4%	35.5µM*	26.4	8.8%
CC(=O)Nc1cc2c(c(Cl)c1Cl)-c1ccccc1C2=O	.	.	.	14.4	.
CCOC(=O)N1CCN(C/C(C)=C/c2ccccc2)CC1	-7.5%	8.9%	-42.0%	27.2	?
O=C(Nc1ncc([N+](=O)[O-])s1)c1ccc2c(c1)OCO2	3.7%	4.8%	4.6%	-92.9*	-26.3%
CN(C)S(=O)(=O)Oc1ccsc1C(=O)Nc1cccc(Cl)c1Cl	?	-16.3%	-3.4%	-68.0*	-9.4%
CCc1ccc2c(c1)cc(CN(C(=S)Nc1ccccc1C)C1CC1)c1nnnn12	?	3.29µM*	-10.2%	17.1	-3.6%
O=C(NCc1ccccc1)C1Nc2ccc(OC(F)(F)F)cc2C2C=CCC12 (centres undefined)	.	.	.	49.5	.
Cc1ccc(C2=NN3C(=O)c4ccccc4C3C2)cc1 (centres undefined)	8.28µM*	?	9.2%	54.7	-1.5%
CCOCc1c(C(=O)OCC(=O)NCc2ccc(F)cc2)oc2ccccc12	14.5%	-17.8%	-0.7%	-4.7	.
CC1(C)CC(=O)C2=C(C1)c1c(ccc3ccccc13)NC2c1ccc(Br)o1 (centres undefined)	?	.	-31.6%	-36.0	-11.0%
O=C(NCc1ccccc1)N(Cc1cc2cc3c(cc2[nH]c1=O)OCCO3)CC1CCCO1 (centres undefined)	8.28µM*	.	-25.1%[11.4 µM]	12.5	-7.8%
COc1ccc(Cc2[nH]n3c(=O)cc(C(C)C)nc3c2-c2ccccc2)cc1	104.4%	?	.	-73.0*	1.4%
CC(C)c1nn2c(=O)cc(COC(=O)c3ccccc3NC(=O)C3CCCCC3)nc2s1	.	.	-1.1%	-4.6	.
CCC(C)NC(=O)CSc1nc2ccsc2c(=O)n1NC(=O)c1ccccc1 (centres undefined)	8.28µM*	.	-16.3%	79.6	-0.6%
COc1cc(NC(=O)c2nc(-c3ccncc3)no2)cc(OC)c1OC	.	.	-7.7%	3.3	.
CCN(C(=O)COC(=O)c1cc(C)oc1C)c1c(N)n(Cc2ccccc2)c(=O)[nH]c1=O	-11.6%	?	-18.8%	-13.5	.
CCN(C(=O)COC(=O)CNC(=O)c1ccccc1C)C1=CCCCC1	-21.7%	-21.7%	-6.0%	-8.0	.
CCOc1ccc(NC(=O)CSc2oc(-c3ccc(C)cc3)nc2S(=O)(=O)c2ccc(C)cc2)cc1	.	.	-4.2%	2.1	.
CCOC(=O)C1CCN(c2nc(-c3ccc(C)cc3)nc3ccccc23)CC1	?	?	10.9%	56.2	-3.9%
SMILES	Pf growth 96h	Pf growth 48h	Sm TGR inh	HCMV inh	Giardia FBPA inh
O=C(CSc1nnc2c(n1)[nH]c1ccc(F)cc12)NCc1ccc(F)cc1	?	14.8%	2.7%	-34.0	-8.9%
CC[n+]1c(/C=C2/C=C(C)CC(C)C2)sc2ccccc21 (centres undefined)	?	?	39.8µM*	-8.7	?
COc1cccc(/C=N/NC(=O)c2cnccn2)c1	0.0%	36.8%	1.1%	-31.5	-6.1%
O=C(N/N=C/c1ccc(-c2cccc(C(F)(F)F)c2)o1)c1ccccc1Br	70.9%	0.5%	-0.7%	-62.0*	0.4%
Cc1cc(=O)[nH]c(N/N=C/c2cc(C)n(-c3ccccc3)c2C)n1	?	?	31.6µM*	0.0	-12.0%
O=C(CN1CCCCCC1)Nc1ccc(Cl)cn1	?	-3.2%	39.8µM*	-12.4	5.2%
O=C(Nc1ccc(NC(=O)N2CCN(c3ccccc3O)CC2)cc1)N1CCN(c2ccccc2O)CC1	5.86µM*	?	-1.3%	6.0	-0.2%
NNC(=O)c1ccc(Oc2cc(Cl)cc(Cl)c2)o1	2.6%	11.9%	2.8%	9.6	0.6%
O=C(Nc1ccccc1N1CCCCC1)C1CCN(S(=O)(=O)c2ccccc2C(F)(F)F)CC1	?	9.28µM*	2.3%	-61.0*	.
CCC(C(=O)NC(C)(C)C)N(Cc1ccco1)C(=O)CNS(=O)(=O)c1ccc(OC)cc1 (centres undefined)	-17.8%	-10.0%	3.8%	-37.1	.
CC(C)N(C(=NCc1ccccc1)NC(=O)c1ccccc1)C(C)C	-8.8%	?	-0.7%	-88.7*	.
Cc1nc2ccc(N=NN(C)C)cc2[nH]1	28.1%	26.6%	20µM*	-10.7	-21.6%
CCc1ccc(CNC(=O)C2CC(=O)N(C3CCCC3)C2)cc1 (centres undefined)	2.62µM*	-14.0%	4.3%	0.0	-3.9%
CCOC(=O)c1ccc(NC(=O)NNS(=O)(=O)c2cc(OC)ccc2OC)cc1	5.22µM*	41.4%	4.1%	62.6	-6.1%
COc1ccc(CCN2CC(C(=O)NCCc3ccccc3C)CCC2=O)cc1 (centres undefined)	23.5%	-1.8%	-9.2%	-36.4	.
COc1ccc([C@H]2CC(=O)C[C@@H](CCn3cc(C(C)C)nn3)O2)cc1	.	.	.	-6.8	.
Cc1cccc(C)c1OCc1nc2c3c(-c4ccccc4)c(-c4ccccc4)oc3ncn2n1	.	.	7.5%	-18.3	.
COc1ccc(N2CCC(CNC(=O)Nc3ccc(C)c(C)c3)C2)cc1 (centres undefined)	-1.6%	-8.0%	?	10.8	?
COc1ccccc1N1CCN(CC(O)COc2cccc3ccccc23)CC1 (centres undefined)	?	?	-0.1%	17.0	-8.3%
CC(C)C(=O)Nc1cccc(C(=O)Nc2nnc(CC(C)(C)C)s2)c1	.	.	-2.0%	13.6	.
Cc1nc2sc(C(c3ccco3)N3CCN(C(c4ccccc4)c4ccccc4)CC3)c(O)n2n1 (centres undefined)	?	1.65µM*	?	-32.4	-8.1%
CCCC12CN3CC(C)(CN(C1)C3c1cn(C)c3ccccc13)C2=O (centres undefined)	.	.	-5.9%	8.8	.
Cc1ccc(S(=O)(=O)N2CCC(C(=O)NCCCN3CCOCC3)CC2)cc1C	14.2%	?	-1.8%	-24.3	.
O=C(O)C1Nc2c(O)cc(Cl)c([N+](=O)[O-])c2C2C=CCC12 (centres undefined)	?	38.0%	3.55µM*	?	?
O=C(c1ccccc1)N1CCOC(O)(c2ccccc2)C1c1ccccc1 (centres undefined)	.	.	.	-61.1*	.

Compound activity (PubChem BioAssay)
